Each structure is given as a SMILES string. Values without a mark were called inactive.

Consider eleven compounds from PubChem BioAssay.

The nature of this test: S. cerevisiae RM11-1a growth modifiers, primary screen, strain RM11-1a, OD600, basal, 24 h (AID 1177).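 Further: cultures grown under basal conditions with no added stressor; test concentration not given here.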 To be noted: OD600, 24 h, higher = more signal, called active from +8 up or from −8 down.
For the compound `COc1cc2c(cc1O)C(c1cccs1)N(Cc1sc3ccccc3c1Cl)CC2` (stereo unspecified), the z-score was -0.0369. Then `CC(C)(C)OC(=O)CC[C@]12N=C(c3ccc(OCCCO)cc3)O[C@H]1c1ccccc1N(Cc1ccccc1)C2=O`, with 2.29; and `O=C1C2C=CC(C(O)c3ccc(I)cc3)N(Nc3ccccc3)C2C(=O)N1c1ccccc1` (stereo unspecified), with -0.208. Then `C=CCN1C(=O)[C@@]2(O[C@@H](CCO)[C@H]([Si](C)(C)c3ccc(OC)cc3)[C@H]2C)c2cc(N3CCOC3=O)ccc21`, with 4.47; and `CCOC(=O)C1=C[C@@H](C(C)(C)C)N(S(=O)(=O)c2ccc(C)cc2)[C@H]1c1cccc(Cl)c1`, with 2.81; and `CO[C@H]1O[C@H](CO)[C@@H](OC(=O)Nc2cccc(F)c2)[C@H](OC(=O)Nc2ccccc2-c2ccccc2)[C@H]1OC(=O)Nc1ccccc1-c1ccccc1`, with 1.03. On to `COCC(=C=CC[C@@H](O)c1ccc(OCCO)cc1)CCO`, for which the z-score is 0.453. With `C=CCC(OC(C)=O)[C@@H]1[C@@H](N(Cc2ccc(-c3cccc(C(F)(F)F)c3)o2)C(=O)Cc2ccc(OC)cc2)c2cc(OCCCO)ccc2N1C(=O)Cc1ccc2ccccc2c1` (stereo partly specified), the z-score is 0.132. Then `CN1C(=O)[C@@H]2[C@@H](CC(COc3ccccc3)=C([C@H](O)CCc3ccccc3)[C@@H]2CO)C1=O`, with -0.136; and `COc1cc(NN2C(C(O)C3CCCCC3)C=CC3C(=O)N(C)C(=O)C32)cc(OC)c1OC` (stereo unspecified), with 0.668.

Take `C=CCC(OC(C)=O)[C@@H]1[C@@H](N(Cc2cccc3ccccc23)C(=O)c2ccc(-c3ccccc3)cc2)c2cc(OCCCO)ccc2N1C(=O)c1ccc(-c2ccccc2)cc1` (stereo partly specified): the z-score was -0.929.
